The supplement of paper PMC6763611

These compounds were tested on Plasmodium falciparum NF54 (assay: growth inhibition relative to untreated control; higher = more inhibition). Settings: 5 µM; minimal medium (MM); 72 h.
In short: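 Growth inhibition was measured by SYBR Green fluorescence, normalised to untreated wells and corrected for background from uninfected erythrocytes. The parasites were P. falciparum NF54 ring stages (1% hematocrit, 1% parasitemia) exposed to single 5 μM or 1 μM doses of test compounds for 72 h at 37 °C, in either minimal RPMI or minimal RPMI containing 2.2 μM folate, 7.3 μM pABA, 7.3 μM pHBA, 111 μM tyrosine, 90 μM phenylalanine and tryptophan.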

| SMILES | growth inhibition [%] |
| --- | --- |
| COc1cc(C2=NCCN2)cc2cc(-c3ccc(C4=NCCN4)cc3)oc12 | 100 |
| O=C(Nc1nc(-c2ccccn2)cs1)C1CC1c1ccccc1F (centres undefined) | 26.1 |
| CCCn1c(NC(=O)c2ccc3ccccc3n2)nc2ccccc21 | 85 |
| Cc1cc(Cl)c(S(=O)(=O)N2CCCC2)cc1OCC(=O)NC1CCCCC1 | 59.9 |
| COc1cc(NC(=O)Cc2nn(C)c(=O)c3ccccc23)ccc1Cl | < 0 |
| CC(C)(C)c1ccc(N[C@@H]2CCCC[C@H]2NC(=O)c2ccco2)cc1 | 1.67 |
| CC(C)C(Oc1cccc2ccccc12)C(=O)O (centres undefined) | 0.0991 |
| Cc1cc(OCC(=O)NCc2ccccc2)c2cc(Br)ccc2n1 | < 0 |
| FC(F)(F)c1cnc(Sc2nnc(-c3ccncc3)o2)c(Cl)c1 | < 0 |
| Cc1cc(NC(=O)c2ccc(Oc3ccc(Cl)cc3O)o2)no1 | 34.9 |
| N#Cc1nc(-c2ccccc2F)oc1NCCc1ccccc1 | 15.2 |
| Cc1nn2c(O)c3c(nc2c1-c1ccc(F)cc1)CCCC3 | 24.6 |
| N#CCN(CCCCN1CCN(c2ccc(F)cc2)CC1)C(=O)OCc1ccccc1 | 18.1 |
| CC(C)/N=c1\cc2n(-c3ccc(Cl)cc3)c3ccccc3nc-2cc1Nc1ccc(Cl)cc1 | 94.1 |
| O=C(Nc1ccc(C(F)(F)F)c(C(F)(F)F)c1)c1cc(Cl)ccc1O | 92.5 |
| CC1=Nc2ccc(Cl)cc2C(O)(c2ccc(C)cc2)N1CCN1CCCCC1 (centres undefined) | 86.9 |
| CCC(NC(=O)c1ccccc1NC(=O)c1ccc(C)cc1)C(=O)OC (centres undefined) | 91.3 |
| COc1ccc(N(CCc2cccc(C)n2)C(=O)C2CCCCC2)cc1 | 9.01 |
| CNc1cc(C)nc(C2CN(C(=O)c3n[nH]c4ccccc34)CCO2)c1 (centres undefined) | 21.7 |
| C[C@H](c1ccc2c(c1)CCCC2)N(C)c1ncc2c(N)nc(N)nc2n1 | 15.3 |

| SMILES | growth inhibition [%] |
| --- | --- |
| COc1ccc(C(=N)N)cc1-c1cn(-c2ccc(C(=N)N)cc2)nn1 | 39.2 |
| Cc1cc(C(=O)Nc2cnn(Cc3ccc(Cl)cc3Cl)c2)no1 | 87.4 |
| Nc1cccnc1Nc1ccc(Cl)cc1 | 19.2 |
| Nc1nccc2ccc(-c3ccc4nccn4c3)cc12 | 88.2 |
| CCS(=O)(=O)N(Cc1ccco1)Cc1cc2ccc(C)cc2nc1O | 94.5 |
| Clc1ccc(CCNc2cc(-c3ccccc3)nc3ncnn23)cc1 | < 0 |
| CCN(CC)C(=O)N1CCN(C)CC1 | < 0 |
| CNc1snc(C)c1C(=O)NCCOc1ccc(OC)cc1 | 34.9 |
| CS(=O)(=O)c1cccc(-c2cnc3[nH]cc(-c4ccc(CCC(=O)O)cc4)c3c2)c1 | 86.2 |
| NC(=O)c1cc(-c2ccsc2)ccc1OCCOc1ccccc1 | < 0 |
| CO[C@H]1/C=C\O[C@@]2(C)Oc3c(C)c(O)c4c(O)c(/c(=C/NN5CCN(C)CC5)c(O)c4c3C2=O)=N\C(=O)/C(C)=C\C=C/[C@H](C)[C@H](O)[C@@H](C)[C@@H](O)[C@@H](C)[C@H](OC(C)=O)[C@@H]1C | 97.2 |
| CN1CCN(c2nccc3[nH]c(-c4cccc(F)c4)cc23)CC1 | 90 |
| Nc1nc(N)c2c3c(sc2n1)CN(Cc1ccccc1)CC3 | 91.9 |
| COc1cc2ncnc(NC3CCN(Cc4ccccc4)CC3)c2cc1OC | 92.2 |
| O=C(Nc1cccnc1)c1c(O)c2cccc3c2n(c1=O)CC3 | < 0 |
| Cc1nn(C(=O)Nc2cccc(C(F)(F)F)c2)c(C)c1Sc1ncccn1 | 39.2 |
| Cc1nn(C)cc1C(C)Nc1nncc(-c2ccc(C(F)(F)F)cc2)n1 (centres undefined) | 91.7 |
| O=C(NC1=NCCS1)c1sc2cc(F)ccc2c1Cl | < 0 |
| Cc1cc(NCC(C)C)c2[nH]nc(-c3ccccc3)c2n1 | 87.9 |
